# The list is not random: actives were taken first. Their share in the collection is about 19%.
# IL-1B inflam inh = inflammasome signaling inhibition, IL-1 beta readout | THP-1 LPS/ATP IL-1B secretion, AlphaLISA, 16 h; active compounds read low | activity change, % at 57.5 µM | hit rate 4.7% among 360,000 | AID 743279; in the data active = activity change below about -50%; inconclusive = mostly about -30% to -49%
#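 Secreted IL-1B measured by AlphaLISA bead assay after 16 h compound exposure of THP-1 cells; compounds (final up to 57.5 uM) added 1 h before LPS (250 ng/mL) and ATP (1.25 mM) stimulation; lower signal means less secretion.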
# SW480 rerep = DNA re-replication induction in SW480 cells | SW480 DNA re-replication, Hoechst DNA content imaging, 48 h | Potency, µM (series often up to 46.1 µM), hits mostly activators | hit rate 1.8% among 340,000; also: nearly all actives have a fitted effect of over 55% in size
#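 Readout is total intensity of Hoechst-stained nuclei, excited at 405 nm and collected at 500-530 nm. Compound treatment lasted 48 hr at 37 C in 5% CO2 before staining.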
# MCF10A rerep = inducers of DNA re-replication in MCF 10A breast cells; MCF 10A DNA re-replication, Hoechst nuclear intensity, 48 h; Potency, µM (series often up to 46.1 µM), usual class: activators; hit rate 2.9% among 350,000; also: nearly all actives have a fitted effect of over 50% in size
# TDP1 cell noCPT = qHTS for Inhibitors of human tyrosyl-DNA phosphodiesterase 1 (TDP1): qHTS in cells in absence of CPT; DT40 Tdp1-/- hTDP1 cells, no CPT, ATP luminescence, 48 h; Potency, µM (titrated, usually from 46.2 µM), actives largely listed as inhibitors; hit rate 15% among 420,000; also: nearly all actives have a fitted effect of over 55% in size
#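 No-CPT arm: Tdp1-/-;hTDP1 DT40 cells (400/well) plus compounds, incubated ≥48 hr at 37 °C. Readout CellTiter-Glo luminescence.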
# BCR signal inh = chronic active BCR signaling inhibition. hit rate 0.05% among 340,000. Potency, µM (series often up to 46.1 µM), usual class: inhibitors. ABC-DLBCL IkBa-CBG/CBR reporter, luminescence ratio, 4 h; active = well fitted inhibition curve with a large enough effect in the signal ratio, with a control signal flat, not every such curve was filed as active; inconclusive = small, poorly fitted or top-dose-only effect, or effect the other way, or a change in a side signal; the % refers to the signal ratio
#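 TMD8 ABC-DLBCL cells carrying doxycycline-inducible green luciferase fused to IkappaBalpha plus unfused red luciferase were exposed to compounds (up to 46 uM) for 4 hrs at 37C. Activity came from the overlap-corrected green/red luminescence ratio.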
# TDP1 cell CPT = DT40-hTDP1 cell growth loss with CPT; chicken DT40 Tdp1-/-;hTDP1 cells + 20 nM CPT, ATP luminescence, 48 h; hit rate 12% among 420,000; Potency, µM (highest dose often 46.2 µM), hits mostly inhibitors; also: nearly all actives have a fitted effect of over 55% in size
#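 Cell growth measured by CellTiter-Glo luminescence after a minimum 48 h, 37 C compound exposure with 20 nM CPT in Tdp1-knockout DT40 cells stably expressing hTDP1, seeded 400/well; qHTS titration format.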
# Numbers stand for hits; 0 = inactive; ? = inconclusive; - = no result shown; ! = a repeat was not active; [ ] = dose if it differs, or a comment. Unless noted, calls follow the shape of the dose curve; as a rule, active = well fitted curve in the direction sought with a large enough effect; inconclusive = small, poorly fitted or top-dose-only effect, or another doubt; inactive = no such curve, though single readings can be large; an effect the other way counts as inactive or inconclusive.
SMILES,IL-1B inflam inh,SW480 rerep,MCF10A rerep,TDP1 cell noCPT,BCR signal inh,TDP1 cell CPT
CC(=O)N1CCC2(CCCN(C(=O)Nc3cccc(F)c3)C2)CC1,-,-,-,0,-,0
C#CCOCCOCCOCCNc1nc(N2CCN(C(=O)[C@H]([C@@H](C)CC)n3cc([C@@H](N)CC(C)C)nn3)CC2)nc(N2CCN(C(=O)[C@H](Cc3ccc(O)cc3)n3cc([C@@H](N)CC(C)C)nn3)CC2)n1,0,0,0,0,0,0
CN1CCc2c(sc(NC(=O)CSc3ccc(F)cc3)c2-c2nc3ccccc3s2)C1,-,-,-,16µM,0,?
O=C(NCc1ccccc1)C(c1ccc(C(F)(F)F)cc1)N1CCN(CCN2CCOCC2)CC1 (centres undefined),0,-,-,0,-,0
C=CCn1c(C)c(C(C)=O)c(N2CCN(C(c3ccccc3)c3ccccc3)CC2)nc1=S,0,0,0,23µM,0,?
CCCc1cc(=O)oc2cc(C)cc(OC(C)C(=O)NCC(O)c3ccccc3)c12 (centres undefined),?,0,0,0,?,?
O=C(Cn1cc(SCc2ccccc2F)c2ccccc21)N1CCCCCC1,-,-,-,?,-,23µM
Cc1ccc(C)c(OCCOCCn2c(-c3ccc(Br)cc3)nc3ccccc3c2=O)c1C,-,-,-,0,-,?
CCOc1cccc(-c2cc(C(=O)N/N=C/c3ccc(OC)c(CN4CCOCC4)c3)c3ccccc3n2)c1,0,0,?,16.4µM,0,18.4µM
CCC(C)[C@H](NC(=O)[C@@H]1Cc2ccccc2CN1)C(=O)Nc1ccc2c(c1)OCO2 (some centres undefined),0,0,0,0,0,?
CC(C)c1cnc2c(c1SCC(=O)c1ccccc1)c(=O)n(C)c(=O)n2C,-,-,-,13µM,-,?
Cc1ccnc(NC2c3ccccc3C(=O)N2Cc2ccccc2Cl)c1 (centres undefined),0,0,0,26µM,?,?
Cc1ccc(-c2nc3ccccc3n2C)o1,0,?,0,?,0,?
CC1(Cc2c(Cl)cccc2Cl)C(=O)Nc2cc(-c3ccccc3Cl)ccc21 (centres undefined),0,-,-,?,-,?
O=c1c2ccccc2n(CC(O)CN2CCCCC2)c2ccccc12 (centres undefined),-,7.3µM,21µM,0,0,0
CCOC(=O)c1c(C)[nH]c(C(=O)OCC(=O)NCc2ccco2)c1C,0,-,-,23µM,-,18µM
COc1ccccc1-c1ccc2c(c1)C(C)(Cc1cccc(C#N)c1)C(=O)N2 (centres undefined),0,-,-,16µM,-,21µM
CC1(C(=O)NS(=O)(=O)C2CC2)CCN(C(=O)c2ccccc2OC(F)(F)F)C1 (centres undefined),0,-,-,0,-,0
O=C(Cn1cc[n+](CC(=O)c2ccc(Cl)cc2Cl)c1)c1ccc(Cl)cc1Cl,-82,0,0,26µM,?,?
CC(C)CCNC(=S)Nc1ccc([N+](=O)[O-])cc1,-71.4,?,?,?,?,?
CCOC(=O)COc1c(C(=O)OC)sc2ncccc12,0,0,0,0,0,0
COc1ccc(OC[C@@H](O)CNC(=O)c2cccc3c2C(=O)c2ccc(-c4ccc(F)cc4OCc4ccccc4)cc2S3(=O)=O)cc1,0,0,0,10µM,?,7.3µM
COc1ccc(NC(=O)CN2C(=O)C(C)Oc3ccccc32)cc1OC (centres undefined),0,0,0,?,0,0
O=c1c2c3c(sc2n(CCN2CCCC2)c(=O)n1Cc1ccco1)CCCCC3,?,?,0,12µM,0,8.2µM
Cc1cccc(-c2noc(-c3ccc(NC4CCCC4)c([N+](=O)[O-])c3)n2)c1,-,-,-,0,-,0
SMILES,IL-1B inflam inh,SW480 rerep,MCF10A rerep,TDP1 cell noCPT,BCR signal inh,TDP1 cell CPT
CS(=O)(=O)Nc1ccc(-c2cnc3cccnn23)cc1,0,-,-,?,-,?
CSCC(=O)N1CCCC(N2CCN(c3cccc(C(F)(F)F)c3)CC2)C1 (centres undefined),0,0,0,?,0,0
COc1ccc(NC(=O)CCN2CCN(c3ccccc3F)CC2)c(OC)c1,0,0,0,0,0,0
CCC(C)Sc1cccc(-c2nc3cc(C)ccn3c2NCc2ccccc2)c1 (centres undefined),-73,?,?,?,?,23µM
Clc1ccc2nc(-c3cccc(SC4CCCCC4)c3)c(NCc3ccccc3)n2c1,0,0[9.22 µM],?,?,0,16µM
COc1ccc(CNc2oc(/C=C/c3cccc(OC)c3)nc2C#N)cc1,-,-,-,23µM,-,23µM
CNc1ccc2ncc(-c3cccc(C(=O)N(C)C)c3)n2n1,0,-,-,11.6µM,-,?
O=C(O)CCc1ccc(S(=O)(=O)Nc2cc(C(F)(F)F)ccc2N2CCCC2)cc1,0,0,0,0,0,0
COc1cnn(-c2cccc(C)c2)c(=O)c1Cl,?,?,?,0,0,0
CCN(CC(F)(F)C(F)F)S(=O)(=O)c1ccc(NC(=O)OC)cc1,0,0,0,16.4µM,0,25.9µM
CCOc1ccc2[nH]c3c(N4CCN(c5ccccn5)CC4)ncnc3c2c1,-77.2,?,0,15.8µM,?,8.91µM
COC(=O)C1=C(C)N(c2ccc(C)cc2)/C(=C/c2cccs2)C1=O,0,0,0,26µM,0,?
Cc1ccc2c(C)ccc(O)c2n1,0,0,20.6µM,0,?,0
CC(=O)Nc1sc(NC(=O)c2ccco2)nc1-c1cccs1,0,0,?,0,?,0
COC(=O)[C@@]12CCCCN1[C@H](c1ccc(-c3cccc(Cl)c3)cc1)[C@H]1C(=O)N(C)C(=O)[C@H]12,0,0,0,23µM,0,?
O=C(NCCCNC(=O)c1cnccn1)c1ccc(Br)cc1,0,0,0,0,0,0
COc1ccc(C(=O)N2CCCC(C(=O)O)C2)c2ccccc12 (centres undefined),0,0,0,0,0,0
O=c1ccc(-c2ccccc2)nn1Cc1ccccc1,?,0,0,?,-,?
NC1=NC(=O)C(c2ccccc2)(c2ccccc2)S1,0,0,0,?,-,0
CCOC(=O)C1=C(C)N(c2ccc(OC)cc2)C(=O)/C1=C\c1cccs1,-60,0,?,?,?,?
COCC(C)n1c(SCC(=O)NC(=O)NCc2ccccc2)nc2ccccc2c1=O (centres undefined),0,?,0,0,?,0
CC(C)CC(=O)n1sc(NC(=O)c2ccccc2)nc1=O,?,0,?,21µM,?,15µM
